Screening results: PubChem, National Center for Advancing Translational Sciences (NCATS)
Tau ThT inhib = qHTS for Inhibitors of Tau Fibril Formation, Thioflavin T Binding; Microtubule-associated protein tau (Homo sapiens), P10636; Potency, µM (series often up to 57.4 µM), without a hit: top-dose activity, negative = inhibition, actives largely listed as inhibitors; recombinant tau K18 P301L, heparin-induced fibrillization, ThT fluorescence; 270,000 tested, 2.1% active; AID 1460, 2008; also: % is scaled to controls: 0 for no effect and ±100 for the full control effect; nearly all actives have a fitted effect of over 55% in size
Target sequence (P10636 561-689 P618L limits assumed): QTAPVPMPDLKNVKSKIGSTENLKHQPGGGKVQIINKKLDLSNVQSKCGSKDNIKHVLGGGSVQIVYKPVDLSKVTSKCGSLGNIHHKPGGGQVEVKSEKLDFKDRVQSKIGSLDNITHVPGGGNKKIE
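K18 P301L tau (15 uM + 0.24 uM Alexa 594-tagged), heparin 20 uM, NaOAc pH 7, 6 h 37 C; ThT 30 uM, 1 h RT, ex 450/em 510 nm.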
HTT cytoprotect = qHTS Multiplex Assay to Identify Dual Action Probes in a Cell Model of Huntington: Cytoprotection (ATP); Potency, µM (top dose mostly 56.4 µM), without a hit: cytoprotection (ATP increase), most hits filed as activators; AID 1471, 2008; 230,000 tested, 0.14% active; PC12 HTT-Q103 induced, cytoprotection, ATP luminescence, 40 h; also: % of control where 0% means no effect; nearly all actives have a fitted effect of over 45% in size
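Compounds were screened for protection of PC12 cells against cell death after tebufenozide induction (100 nM final) of mutant Huntingtin exon 1 (Q103) fused to GFP.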
Tau FP inhib = qHTS for Inhibitors of Tau Fibril Formation, Fluorescence Polarization. Microtubule-associated protein tau (Homo sapiens), P10636. Potency, µM (highest dose often 57.7 µM), inactives show at the highest dose activity, negative = inhibition, actives largely listed as inhibitors. 280,000 tested, 0.39% active. K18 P301L tau heparin fibrillization, Alexa594 FP, 6 h; also: % is scaled to controls: 0 for no effect and ±100 for the full control effect; nearly all actives have a fitted effect of over 55% in size
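Compound effects on tau fibrillization are measured by Alexa 594 fluorescence polarization (ex 555, em 632 nm). K18 P301L tau is used at 15 uM with 0.24 uM labeled tracer, and 20 uM heparin induces aggregation over 6 hr at 37 C.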
HttQ103 aggreg = qHTS Multiplex Assay to Identify Dual Action Probes in a Cell Model of Huntington: Aggregate Formation (GFP); PC12 HttQ103-GFP aggregates, Acumen cytometry, 40 h; Potency, µM (highest dose often 46.1 µM), inactives show top-dose activity change, negative = inhibition, actives largely listed as inhibitors; 220,000 tested, 1.1% active; also: % is scaled to controls: 0 for no effect and ±100 for the full control effect; nearly all actives have a fitted effect of over 60% in size
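Using laser scanning cytometry, GFP-positive aggregates were counted after lysis of PC12 cells induced with 100 nM tebufenozide to express HTT exon 1 Q103–GFP. Compounds were tested in titration.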
Tau fluor counter = Counterscreen qHTS for Inhibitors of Tau Fibril Formation, Fluorescence Polarization | AID 1463, 2008 | tau K18 P301L Alexa594 fluorescence, heparin fibrillization | Potency, µM (titrated, usually from 57.7 µM), without a hit: top-dose activity change, negative = decrease | 280,000 tested, 0.93% active; also: % is scaled to controls: 0 for no effect and ±100 for the full control effect; nearly all actives have a fitted effect of over 55% in size
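Human tau K18 P301L (15 uM unlabeled, 0.24 uM Alexa 594-labeled) in 100 mM sodium acetate pH 7 with 20 uM heparin, 6 hr at 37 C. ThT 30 uM added, 1 hr ambient; Alexa 594 FP and total fluorescence read at 555/632 nm.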
An asterisk follows results filed as active; ? = inconclusive; nt = no result given; [ ] = dose if it differs, or a comment. In the library only some 3.7% were active in any assay of this set; here they are far more common. Calls follow the shape of the dose curve; as a rule, active = well fitted curve in the direction sought with a large enough effect; inconclusive = small, poorly fitted or top-dose-only effect, or another doubt; inactive = no such curve, though single readings can be large; an effect the other way counts as inactive or inconclusive. Potency is read from the fitted curve at half-maximal effect.

SMILES | Tau ThT inhib | HTT cytoprotect | Tau FP inhib | HttQ103 aggreg | Tau fluor counter
CC(C)n1c2ccccc2c2cc([N+](=O)[O-])ccc21 | -5% | 11%[0.074 µM] | -8% | 2% | -9%
CCc1ccc(NS(=O)(=O)c2ccc(-c3cc(C)no3)cc2)cc1 | 6% | nt | ? | nt | ?
CCCCN1C=CC(=C2N=c3cccc([N+](=O)[O-])c3=N2)C=C1 | 1% | 24%[10 µM] | 0% | 0.89µM* | -1%
N#CC1=C(S)N(c2ccccc2)C(c2ccc(-c3ccc(Cl)c(Cl)c3)o2)NC1=O (stereo unspecified) | 16µM* | -9%[10 µM] | 25µM* | 9%[9.22 µM] | -21%
CCC(C)Sc1oc(-c2ccco2)nc1S(=O)(=O)c1ccc(C)cc1 (stereo unspecified) | ? | nt | 1% | nt | ?
COc1cccc(C(=O)Nc2nc(-c3nnn(-c4ccccc4C(F)(F)F)c3C)ns2)c1 | -1% | nt | ? | nt | ?
CCc1nnc(SCc2nc(-c3ccccc3)oc2C)c2cc3sccc3n12 | -16% | nt | -1% | nt | -6%
COc1ccc2[nH]c3c(N4CC(C)OC(C)C4)ncnc3c2c1 (stereo unspecified) | -25% | -12% | 9% | 1% | -14%
O=C(CSc1nnc(-c2ccco2)c(-c2ccco2)n1)c1ccccc1 | 10% | 35%[10 µM] | -7% | 18%[9.22 µM] | 8%[2.34 µM]
CN1/C(=C\C(=O)c2cccnc2)C(C)(C)c2ccccc21 | 0% | -5%[10 µM] | 0% | -8% | -4%
CCc1ccc(NC(=O)N2CCC(N3CCN(Cc4ccc(C)cc4)C(=O)C3=O)CC2)cc1 | -5% | nt | -3% | nt | -5%
CCn1nc(C)c2c(-c3ccccc3)cc(=O)n(C(C)C(=O)Nc3cccc(F)c3)c21 (stereo unspecified) | -8% | nt | -15% | nt | -18%
CCOc1ccc(N2C(=O)CS/C2=C(\C(Cl)=C(Cl)Cl)[N+](=O)[O-])cc1 | 16µM* | -6% | ? | ? | ?
CCC(=O)N1CCN(c2ccc(NC(=O)c3ccc(N4CCCC4)c([N+](=O)[O-])c3)cc2)CC1 | 0.63µM* | 17%[10 µM] | -9% | 14% | -16%
O=C(NCCc1ccccc1)c1sc2ncccc2c1-n1cccc1 | -8% | nt | 4% | nt | -3%
CN(C)S(=O)(=O)c1cccc(NC(=O)COC(=O)c2cc(-c3cccc(Br)c3)nc3ccccc23)c1 | 9% | -34%[10 µM] | 13µM* | 8% | ?
COc1ccc(-c2noc(-c3ccc(N4CCN(c5ccccc5OC)CC4)c([N+](=O)[O-])c3)n2)cc1 | -9% | nt | -12% | nt | -10%
COc1ccc(N2CCN(CCCNC(=O)c3cc(Nc4ccccc4OC)nc4ccccc34)CC2)cc1 | ? | nt | -3% | nt | 8.9µM*[quencher]
O=C(COc1ccc(Cl)cc1)Nc1ncc([N+](=O)[O-])s1 | ? | -59% | -1% | 13µM* | -12%
CCn1c(NC(C)=O)nc2ccccc21 | 0% | 11%[1.9 µM] | 9% | -26% | 6%
O=C1CC(Nc2ccc(N3CCOCC3)cc2)C(=O)N1c1cccc(C(F)(F)F)c1 (stereo unspecified) | 16µM* | -2% | 0% | 27% | -26%
CCN(CC)c1ccc(/C=N/n2nnnc2N)c(O)c1 | ? | -28% | 6% | 5.6µM* | -18%
CCCCNC(=O)c1sc(=S)n2c1[nH]c(=O)c1ccccc12 | 16µM* | -49% | ? | ? | ?
O=C(c1ccccc1)c1c2c(cc3sc4ccccc4[n+]13)-c1cccc3cccc-2c13 | 6.3µM* | nt | ? | 7.9µM* | ?
CCN=C1S/C(=C\c2ccc(O)c(OCC)c2)C(=O)N1CC | -13% | -1%[10 µM] | ? | -1% | -29%
SMILES | Tau ThT inhib | HTT cytoprotect | Tau FP inhib | HttQ103 aggreg | Tau fluor counter
COc1cc(/C=N/Nc2nc3ccccc3[nH]2)ccc1O | 5µM* | 3%[10 µM] | ? | 12% | ?
CN(C)C(=O)c1ccc(-c2cncnc2-n2ccnc2)cc1 | nt | -7% | nt | nt | nt
CCN1/C(=C/c2ccc3cc(C)ccc3[n+]2CC)Sc2ccccc21 | 18µM* | -68%[10 µM] | ? | 0.35µM* | 14%
COc1ccc2cc3c(N)nn(C(=O)c4ccc(OC)c(OC)c4)c3nc2c1 | ? | nt | -15% | nt | ?
N#Cc1c(N)sc2c1CCCCCC2 | ? | -1% | 1% | 2% | ?
CS(=O)(=O)Nc1ccc(Nc2c3ccccc3nc3ccccc23)cc1 | nt | -41%[10 µM] | nt | nt | nt
Cc1ccccc1-c1nc(CN2CCC(C(=O)NCc3ccccc3Cl)CC2)c(C)o1 | -10% | nt | -2% | nt | -15%
COc1cccc(-n2sc3c(c2=S)-c2cc(OC)ccc2NC3(C)C)c1 | -19% | -34% | 12% | ? | 13µM*[quencher]
CCOc1ccc(NC(=O)CCc2c(C)nc3cc(-c4ccccc4OC)nn3c2C)cc1 | ? | nt | 8% | nt | -20%
COC(=O)N/N=C\c1cc(Br)ccc1OCc1ccccc1 | -9% | -20%[0.074 µM] | -1% | -27% | -18%
N/N=C1/c2ccccc2N[C@H]1OC(=O)Nc1cccc(Cl)c1 | nt | 6%[10 µM] | nt | nt | nt
Oc1cc2c(cc1O)[C@H]1c3ccc(O)c(O)c3OC[C@@]1(O)C2 | 18µM* | -8%[1.9 µM] | ? | nt | ?
CCOC(=O)c1c(C)n(C)c2cc(Br)c(O)c(O)c12 | ? | -2%[10 µM] | -10% | -5%[9.22 µM] | -23%
COc1cccc(N2C(=O)CC(Nc3ccc(N4CCOCC4)cc3)C2=O)c1 (stereo unspecified) | 14µM* | -45% | 1% | 17% | -25%
Cc1ccc(Nc2nc(-c3c(C)nc4ncccn34)cs2)cc1 | 14µM* | -150% | -5% | -31% | ?
Cc1nnc(Sc2cc(NCCCO)c([N+](=O)[O-])c3nonc23)s1 | 6.3µM* | -143% | -14% | ? | ?
CCOC(=O)N1CCc2c(sc3c2C(=O)NC(c2ccccc2)N3)C1 (stereo unspecified) | 28µM* | -18% | ? | -20% | -28%
Cc1ccccc1OCCSc1nc(N(C)C)nc(N(C)C)n1 | -15% | nt | -8% | -15% | -20%
O=C(COc1ccc([N+](=O)[O-])cc1)N/N=C/c1cc([N+](=O)[O-])ccc1N1CCOCC1 | 4µM* | 34%[10 µM] | -3% | 6% | -26%
O=C(N/N=C/c1cc(Br)ccc1O)c1cccc(N2CCCC2=O)c1 | -13% | nt | -4% | 2.2µM* | -26%
N/N=C(/Cc1nc2ccccc2[nH]1)c1ccc([N+](=O)[O-])cc1 | 5µM* | -66% | -3% | 20% | -30%
